Assay results reported in ChEMBL document CHEMBL3988442, “University of Dundee, Small-Polar-MMV Screening Library” (2021).
Out of some 48,000 compounds screened, about 13,000 (27%) showed an effect of 50% or more. The list shows a part of the results.

System: Wolbachia pipientis
Assay: Anti-Wolbachia Cell-Based Screen
Format: functional
Set-up: scale not given: in the data most compounds retested in dose-response had high values
Details: 5 µM

SMILES | Percent Effect
c1cncc(-c2ccnn2CN2CCC3(CC2)OCCO3)c1 | -11.32%
CC(C(=O)NCc1ccc(N2CCCCC2)nc1)n1cncn1 (stereo unspecified) | 91.32%
CC(C)(C)NC(=O)c1cnc(C(C)(C)C)s1 | 6.371%
Cc1nc(C)n(C2CCCN(C(=O)COc3ccccc3)C2)n1 (stereo unspecified) | 133.2%
N#Cc1ccsc1N1CCC(Sc2ncc[nH]2)C1=O (stereo unspecified) | 95.53%
COCC1CN(Cc2ccoc2)Cc2cn(CC3CCCC3)nc21 (stereo unspecified) | -3.642%
CN(C)C(=O)C1CCN(Cn2ccc(-c3ccc(F)cc3)n2)CC1 | -0.7457%
CC(C)OCCCNC(=O)[C@@]12CNC[C@@H]1CN(S(C)(=O)=O)C2 | 4.002%
CCCS(=O)(=O)NCc1cccnc1OCC | -4.428%
O=C(O)C(F)(F)F.O=C(O)C(F)(F)F.O=c1ccc2c(n1Cc1cccnc1)CCN(C1CCOC1)CC2 (stereo unspecified) | 2.129%
CCc1ccc(CN2CCCC(c3nn(C)c(=O)n3CC)C2)nc1 (stereo unspecified) | 20.88%
COc1ccc(-n2c(CO)nc3ccccc32)cc1CO | -2.808%
COCCSc1ccc(C(C)NC(=O)Nc2cccnc2)cc1 (stereo unspecified) | -3.032%
O=C(CCNC(=O)c1ccccc1F)NCCNc1cccnc1 | 5.027%
CS(=O)(=O)N1CCC2(CC1)CC(Oc1ccccn1)CO2.O=C(O)C(F)(F)F (stereo unspecified) | 10.24%
Cc1ncsc1CCC(=O)N1CCN(CCn2cncn2)CC1 | -30.48%
O=C(NC[C@H]1OC[C@@H](NC2CCC(F)(F)CC2)[C@@H]1O)c1ccccc1 | -10.21%
O=C(N1CCCC1)N1CCO[C@H]2[C@@H](OCc3cccnc3)CC[C@@H]21.O=C(O)C(F)(F)F | -4.224%
Cc1cc(=O)[nH]c(-n2nc(C)c(CCC(=O)Nc3nc(C)cs3)c2C)n1 | 139.8%
CN(C)c1ncc2c(O)nc(C3CCCNC3)cc2n1 (stereo unspecified) | 88.81%
COc1cccc(CNc2c(C)nn(C(C)C)c2C)c1.Cl | -5.673%
Cc1cc(-c2cnn(CCNC(=O)CCn3cccn3)c2C2CC2)on1 | 139.3%

SMILES | Percent Effect
Cc1nccn1CCCC(=O)N1CCC(Nc2cccnn2)CC1 | 11.87%
Cc1ccc(CN2CC3(CCN(S(=O)(=O)c4ccccc4)C3)C2)o1 | -20.52%
CCOC(=O)C1=NOC(Cc2cc(OC)c3c(c2)OCO3)C1 (stereo unspecified) | 92.3%
COc1ccc(CC(=O)N2CCCC(Cn3cc(CN)nn3)C2)cc1 (stereo unspecified) | -29.22%
O=C(NC1CC1)N1CCn2c(Cn3cccn3)cnc2C1.O=C(O)C(F)(F)F | 5.205%
Cc1ncsc1CN1CC[C@](C)(O)[C@@H](Oc2cccc(F)c2)C1 | 111.6%
CN(CCOc1ccccc1F)S(=O)(=O)CC1CCOCC1 | 2.029%
COCc1nc2ncc3c(=O)n(-c4cccc(OC)c4)ccc3n2n1 | 97.73%
CC(C)OCCC(=O)Nc1cccc(N2CCN(CC3CC3)CC2)c1 | -21.21%
O=C(NCc1ccccn1)[C@]12COC[C@H]1CN(Cc1cccnc1)C2.O=C(O)C(F)(F)F.O=C(O)C(F)(F)F.O=C(O)C(F)(F)F | 99.25%
CC(C)CN1C(=O)CC[C@]12CC[C@@H](NC(=O)NCc1cccnc1)CC2.O=C(O)C(F)(F)F | 100.3%
N#CCCn1cnc2c(Br)cc(Br)cc2c1=O | 26.83%
CCOc1ccccc1C(=O)N1CC(=O)N(C2CCC2)CC(O)C1 (stereo unspecified) | 90.13%
O=C(c1nc2c(s1)CCCN2CC1CC1)N1CCCC1 | 21.73%
Cc1ccc([C@@H]2CN(C(=O)c3ccsc3)C[C@H]2NC(=O)C2CC2)cc1 | -0.5207%
CN(C)c1ncnc2c1CCN(S(=O)(=O)c1cccc3nsnc13)C2 | 10.74%
Cc1nc(C)n(CC2CCCN2Cc2nc(N)c3ccccc3n2)n1 (stereo unspecified) | 4.973%
COc1cc(N2CCCn3cnc(COCCO)c3C2)ncn1 | -11.76%
Cc1cccc(CNC2CC(=O)N(Cc3cccc(F)c3)C2)c1 (stereo unspecified) | 24.38%
CC(=O)N1CCC(C)(c2cc(C(=O)NCC3CC3)nc(C)n2)CC1 | 107.8%
O=S(=O)(Cc1ccc(F)cc1)NCc1ccco1 | 9.126%
Cc1cc(CN(C)C(=O)NC2CCN(Cc3ccccc3)C2)no1 (stereo unspecified) | -11.75%

SMILES | Percent Effect
CC(C)CN(C(=O)COc1ccc(C(N)=O)cc1)C1CCN(C)CC1 | -11.28%
Cc1cncc(C(=O)N2C[C@@H](C(=O)O)[C@H](C(C)C)C2)c1 | 102.6%
Cc1cncc(CN2C[C@@H](O)[C@H](Oc3ccccc3)C2)c1 | 132.9%
O=C(c1ccccc1)N1CC[C@H]2C[C@H](c3nnc(C4CC4)o3)O[C@@H]2C1 | 87.37%
Cn1ccnc1CN1CCCC(CCc2ccc(F)c(F)c2)C1 (stereo unspecified) | 5.156%
CCCNC(=O)COc1cccc(-c2nc(C(C)C)no2)c1 | 120.4%
COc1cc(C(=O)N(C)C)ccc1NC(=O)c1ccsc1 | -14.53%
CCC(CO)N(Cc1ccsc1)CC1CC1 (stereo unspecified) | -8.901%
NC1CCCCN(Cc2ccccc2CS(=O)(=O)c2ccccc2)C1 (stereo unspecified) | -12.21%
CCN(Cc1ccc2cccc(O)c2n1)CC1CCCO1 (stereo unspecified) | 12.41%
C[S+]([O-])c1nncn1CC(=O)c1cccc(Br)c1 (stereo unspecified) | -3.709%
CN(C)C(=O)CCC1CCCN(Cc2cccc(-c3ccccn3)c2)C1 (stereo unspecified) | 9.493%
O=C(Nc1ccc(F)cc1)C1CNCCN1C(=O)CC1CCCCC1 (stereo unspecified) | -14.62%
COCCNC(=O)C(C)n1cc(Br)cn1 (stereo unspecified) | 8.857%
Cc1nc(CN(C)C2CCN(CCCOc3ccccc3C)C2)no1 (stereo unspecified) | 109.1%
Cn1cccc1C(=O)N1CCCC2(CCCN2Cc2cccnc2)C1 (stereo unspecified) | 0.2442%
CC(C)(C)n1ccc(C(=O)N2CCCC(c3ccc(C(=O)O)cc3)C2)c1 (stereo unspecified) | -5.053%
COc1ccnc(N2C[C@@H](NS(=O)(=O)N(C)C)[C@H](C(C)C)C2)n1 | 1.494%
O=C(c1ccc2[nH]ccc2c1)N1Cc2nc(CN3CCCC3)oc2C1 | -7.855%
CN(C)Cc1cc(-c2nccn2CCc2cccnc2)ccc1O | -8.952%
COC(=O)[C@@H]1Cc2ncn(C)c2CN1S(=O)(=O)c1ccc(OC)cc1 | 2.654%
CCOC(=O)C1(Cc2cccc(OC)c2)CCN(Cc2ncc[nH]2)CC1 | -0.1816%
